Reference: PubChem BioAssay (EPA / NIEHS)
Several values for one entry are separate records, joined by “and”; a condition that tells them apart may be missing. Equal entries are not always repeated. Some structures have more than one record in an assay (separate samples or runs), and their calls can disagree. Activity calls are given as the source filed them. Rule for the calls: active = hit-call score of the fitted dose curve at least 0.9, where 1 is the maximum; inactive = score below 0.9.

How the values were obtained:
[1] = APR_HepG2_NuclearSize_72hr: Apredica 72-hour HepG2 Assay for Nuclear Size (AID 2282925); conditions: high-content imaging, actives raise or lower the signal
Method in brief: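 Nuclear size was read by high-content imaging of Hoechst 33342 stain after formaldehyde fixation. Compounds ran 72 h on HepG2 at 0.39 to 200 uM, with final DMSO 0.5% v/v. Curves fitted both directions relative to DMSO control.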

[2] = ATG_CRE_CIS: Attagene CIS-FACTORIAL HepG2 Assay for human cAMP Responsive Element (CRE) binding protein 3 (AID 2282926); conditions: HepG2 CRE cis-reporter, Attagene multiplexed mRNA; actives raise or lower the signal
Method in brief: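 Endogenous transcription factor activity read via CRE-regulated reporter transcripts in transfected HepG2 cells. After 24 h exposure, RNA was reverse-transcribed, amplified, fluorescently labelled and sized by capillary electrophoresis; gain or loss fitted against DMSO.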

[3] = biological target: CCAAT/enhancer-binding protein beta (Homo sapiens) (UniProt P17676); assay: ATG_C_EBP_CIS: Attagene CIS-FACTORIAL HepG2 Assay for human CCAAT/Enhancer Binding Protein (C/EBP) beta (AID 2282927); conditions: HepG2 Attagene cis-factorial transcription factor reporter; actives raise or lower the signal
Chain of CCAAT/enhancer-binding protein beta (Homo sapiens) (P17676 whole entry, looked up): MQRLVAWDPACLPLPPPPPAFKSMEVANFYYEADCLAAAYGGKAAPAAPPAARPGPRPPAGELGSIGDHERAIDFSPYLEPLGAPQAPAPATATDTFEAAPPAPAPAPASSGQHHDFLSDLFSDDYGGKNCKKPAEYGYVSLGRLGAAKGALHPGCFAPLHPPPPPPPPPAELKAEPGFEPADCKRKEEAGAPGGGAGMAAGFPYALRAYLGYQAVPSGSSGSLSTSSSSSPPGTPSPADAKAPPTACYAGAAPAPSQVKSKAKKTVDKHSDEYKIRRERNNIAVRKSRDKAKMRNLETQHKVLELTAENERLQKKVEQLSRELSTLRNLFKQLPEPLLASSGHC
Method in brief: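 Endogenous transcription factor activity in human liver HepG2 cells is inferred from induction of a CEBPB-linked reporter mRNA. Exposure lasts 24 h; activity is fitted in both directions relative to DMSO.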

[4] = ATG_CMV_CIS: Attagene CIS-FACTORIAL HepG2 Assay for human CMV (Internal Marker) (AID 2282928); conditions: HepG2 CMV promoter reporter, transcription factor profiling; actives raise or lower the signal;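 note: endpoint acts as a background internal control marker rather than a target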
Method in brief: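 Readout: fluorescent reporter cDNA fragments separated by capillary electrophoresis after RT-PCR and HpaI cut. Cells: HepG2 carrying transfected cis-promoter reporter constructs, dosed 24 h. Endpoint serves as background internal-marker control, fit bidirectionally versus DMSO.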

[5] = ATG_DR4_LXR_CIS: Attagene CIS-FACTORIAL HepG2 Assay for human Liver X Receptor (LXR), DR4 submotif (AID 2282929); conditions: HepG2 Attagene DR4 cis-reporter, mRNA transcription; actives raise or lower the signal
Method in brief: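 Fluorescence intensity of labelled reporter cDNA fragments, separated by capillary electrophoresis, gives the signal. HepG2 cells bearing cis-regulated reporter constructs were treated 24 h; activity fitted bidirectionally relative to DMSO negative control.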

[6] = biological target: Aryl hydrocarbon receptor (Homo sapiens) (UniProt P35869); assay: ATG_Ahr_CIS: Attagene CIS-FACTORIAL HepG2 Assay for human Aryl Hydrocarbon Receptor (Ahr) (AID 2282930); conditions: HepG2 AhR cis-factorial reporter transcription; actives raise or lower the signal
Chain of Aryl hydrocarbon receptor (Homo sapiens) (P35869 whole entry, looked up): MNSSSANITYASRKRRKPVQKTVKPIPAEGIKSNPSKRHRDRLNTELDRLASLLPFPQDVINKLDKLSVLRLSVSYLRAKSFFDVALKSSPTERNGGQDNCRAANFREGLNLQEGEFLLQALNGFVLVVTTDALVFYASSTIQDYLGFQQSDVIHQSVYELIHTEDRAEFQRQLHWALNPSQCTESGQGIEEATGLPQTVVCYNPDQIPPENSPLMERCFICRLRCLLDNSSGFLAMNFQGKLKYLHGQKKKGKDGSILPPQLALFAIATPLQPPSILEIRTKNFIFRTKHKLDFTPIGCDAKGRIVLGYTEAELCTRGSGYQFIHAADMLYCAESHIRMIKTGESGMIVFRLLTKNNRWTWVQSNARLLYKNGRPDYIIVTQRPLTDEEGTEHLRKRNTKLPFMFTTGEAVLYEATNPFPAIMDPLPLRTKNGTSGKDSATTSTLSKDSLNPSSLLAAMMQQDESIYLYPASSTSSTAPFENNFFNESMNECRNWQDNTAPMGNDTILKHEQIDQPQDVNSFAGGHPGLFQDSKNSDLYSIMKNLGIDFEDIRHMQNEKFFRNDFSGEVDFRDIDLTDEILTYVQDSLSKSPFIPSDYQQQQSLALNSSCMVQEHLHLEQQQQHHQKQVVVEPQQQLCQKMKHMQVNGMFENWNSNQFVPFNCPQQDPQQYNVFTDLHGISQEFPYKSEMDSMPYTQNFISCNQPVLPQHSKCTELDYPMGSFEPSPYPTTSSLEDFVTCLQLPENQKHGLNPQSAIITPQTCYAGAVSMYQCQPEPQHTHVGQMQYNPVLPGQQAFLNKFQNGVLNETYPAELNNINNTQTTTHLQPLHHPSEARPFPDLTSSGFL
Method in brief: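 Transient MRTU transfection of HepG2 → 24 h compound exposure → total RNA, oligo(dT) RT → PCR, 6-FAM extension, HpaI cut → CE fluorescence. DMSO = baseline; bidirectional curve fit.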

[7] = ATG_AP_1_CIS: Attagene CIS-FACTORIAL HepG2 Assay for human Activator Protein 1 (AP-1) (AID 2282931); conditions: HepG2 Attagene cis-factorial AP-1 reporter mRNA; actives raise or lower the signal
Method in brief: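 Multiplexed HepG2 reporter assay, 24 h dosing. mRNA induction detected by RT-PCR plus capillary electrophoresis. Activity fitted in both directions against DMSO.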

[8] = ATG_AP_2_CIS: Attagene CIS-FACTORIAL HepG2 Assay for human Activator Protein 2 (AP-2) (AID 2282932); conditions: HepG2 AP-2 cis-reporter, Attagene transcription factor profiling; actives raise or lower the signal
Method in brief: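 Transiently transfected HepG2 cells are exposed to chemical for 24 h. Reporter transcripts are then measured as fluorescence following RT-PCR and capillary separation, and gain- or loss-of-signal is fitted relative to DMSO.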

[9] = ATG_BRE_CIS: Attagene CIS-FACTORIAL HepG2 Assay for human Bone Morphogenetic Protein (BMP) Response Element (BRE) (AID 2282933); conditions: HepG2 BMP response element reporter, Attagene transcription factor profiling; actives raise or lower the signal
Method in brief: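 HepG2 cells transiently transfected with multiplexed cis-element reporter units were dosed with chemical for 24 h. Reporter mRNA was measured by RT-PCR with fluorescent labelling, HpaI digestion and capillary electrophoresis; bidirectional fitting relative to DMSO.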

[10] = biological target: Retinoic acid receptor alpha (Homo sapiens) (UniProt P10276); assay: ATG_DR5_RAR_CIS: Attagene CIS-FACTORIAL HepG2 Assay for human Retinoic Acid Receptor Alpha (RARE), DR5 submotif (AID 2282934); conditions: HepG2 Attagene cis-factorial RARE DR5 reporter, mRNA; actives raise or lower the signal;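 for AC50: reporter responds to endogenous RAR alpha beta and gamma in HepG2 not RARA alone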
Chain of Retinoic acid receptor alpha (Homo sapiens) (P10276 whole entry, looked up): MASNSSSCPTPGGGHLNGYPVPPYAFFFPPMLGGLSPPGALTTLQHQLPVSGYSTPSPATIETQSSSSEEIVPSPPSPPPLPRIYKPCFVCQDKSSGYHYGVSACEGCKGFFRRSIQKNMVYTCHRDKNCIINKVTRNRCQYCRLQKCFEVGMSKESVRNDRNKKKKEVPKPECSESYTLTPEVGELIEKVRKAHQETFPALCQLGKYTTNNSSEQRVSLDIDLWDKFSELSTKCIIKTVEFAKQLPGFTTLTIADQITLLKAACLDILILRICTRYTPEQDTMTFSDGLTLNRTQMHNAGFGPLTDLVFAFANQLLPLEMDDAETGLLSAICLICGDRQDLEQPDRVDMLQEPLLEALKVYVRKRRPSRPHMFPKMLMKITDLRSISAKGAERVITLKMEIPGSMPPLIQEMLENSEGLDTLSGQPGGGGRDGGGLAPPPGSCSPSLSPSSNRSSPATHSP
Method in brief: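 Transient MRTU transfection of HepG2; 24 h compound treatment; TriZol RNA, oligo(dT) RT, PCR, FAM labelling, capillary electrophoresis. Bidirectional fit vs DMSO. Endogenous TF activity at DR5 RARE.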

[11] = biological target: Transcription factor E2F1 (Homo sapiens) (UniProt Q01094); assay: ATG_E2F_CIS: Attagene CIS-FACTORIAL HepG2 Assay for human E2F Transcription Factor 1 (AID 2282935); conditions: HepG2 Attagene cis-reporter, E2F reporter RNA transcripts; actives raise or lower the signal
Chain of Transcription factor E2F1 (Homo sapiens) (Q01094 whole entry, looked up): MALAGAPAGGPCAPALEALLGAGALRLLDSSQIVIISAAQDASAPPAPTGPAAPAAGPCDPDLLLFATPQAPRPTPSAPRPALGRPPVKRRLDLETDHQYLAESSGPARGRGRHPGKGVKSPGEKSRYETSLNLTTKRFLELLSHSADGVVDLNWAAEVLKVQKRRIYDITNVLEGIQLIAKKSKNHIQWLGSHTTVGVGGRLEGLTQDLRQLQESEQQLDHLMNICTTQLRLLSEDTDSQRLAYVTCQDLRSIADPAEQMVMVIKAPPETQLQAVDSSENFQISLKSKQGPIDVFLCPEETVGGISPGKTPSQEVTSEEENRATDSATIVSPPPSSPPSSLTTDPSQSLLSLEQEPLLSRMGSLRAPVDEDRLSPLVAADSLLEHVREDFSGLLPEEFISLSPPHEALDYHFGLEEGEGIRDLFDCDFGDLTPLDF
Method in brief: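 Fluorescent RT-PCR products, digested with HpaI for 2 h at 37 C, are separated by capillary electrophoresis. Source RNA comes from transfected HepG2 cultures treated for 24 h.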

[12] = ATG_E_Box_CIS: Attagene CIS-FACTORIAL HepG2 Assay for human Enhancer Box (E-box) (AID 2282936); conditions: HepG2 E-box cis-reporter transcription, actives raise or lower the signal
Method in brief: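 Fluorescent reporter fragments separated by capillary electrophoresis gave the signal; mRNA came from HepG2 cells transfected with cis-element reporters and treated 24 h. Curves fitted bidirectionally relative to DMSO controls.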

[13] = ATG_M_61_CIS: Attagene CIS-FACTORIAL HepG2 Assay for M61 Transcription Factor (Internal Marker) (AID 2282937); conditions: HepG2 Attagene CIS-FACTORIAL M61 internal marker reporter; actives raise or lower the signal
Method in brief: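 Endogenous transcription factor activity in HepG2 is read through transiently transfected cis-element reporter units. After 24 h dosing, RNA undergoes reverse transcription, PCR and primer extension with 6-FAM before capillary electrophoresis; DMSO-referenced bidirectional fit.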

[14] = ATG_EGR_CIS: Attagene CIS-FACTORIAL HepG2 Assay for human Early Growth Response 1 (EGR1) (AID 2282938); conditions: HepG2 Attagene CIS-FACTORIAL EGR reporter mRNA; actives raise or lower the signal
Method in brief: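 Activity is taken as induction or loss of reporter mRNA versus DMSO, fitted bidirectionally. Transcripts from cis-regulated reporter units in transiently transfected HepG2 were measured after 24 h by RT-PCR with capillary electrophoresis.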

[15] = ATG_M_19_CIS: Attagene CIS-FACTORIAL HepG2 Assay for M19 Transcription Factor (Internal Marker) (AID 2282939); conditions: HepG2 Attagene CIS-FACTORIAL M19 internal marker reporter; actives raise or lower the signal
Method in brief: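 HepG2 cells transiently transfected with cis-regulated multiple reporter transcription units were dosed for 24 h; reporter mRNA was quantified by RT-PCR, 6-FAM primer-extension labelling, HpaI digestion and capillary electrophoresis, with bidirectional fitting against DMSO baseline.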

[16] = ATG_ERE_CIS: Attagene CIS-FACTORIAL HepG2 Assay for Estrogen Response Element (ERE) (AID 2282940); conditions: HepG2 ERE cis-reporter, Attagene RNA transcript; actives raise or lower the signal
Method in brief: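 HepG2 cells transiently transfected with cis-promoter-driven multiplexed reporter transcription units report endogenous TF activity. After 24 h compound exposure, reporter mRNA is quantified by RT-PCR with capillary electrophoresis fluorescence; bidirectional fitting versus DMSO baseline.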

[17] = ATG_Ets_CIS: Attagene CIS-FACTORIAL HepG2 Assay for human Erythroblast Transformation Specific (ETS) (AID 2282941); conditions: HepG2 ETS cis-reporter transcription, actives raise or lower the signal
Method in brief: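 RT-PCR/capillary electrophoresis fluorescence read-out of reporter mRNA; HepG2 transient multi-reporter transfection; 24 h compound exposure; gain or loss of signal fitted bidirectionally relative to DMSO.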

[18] = biological target: Hepatocyte nuclear factor 3-beta (Homo sapiens) (UniProt Q9Y261); assay: ATG_FoxA2_CIS: Attagene CIS-FACTORIAL HepG2 Assay for human Forkhead box A2 (FOXA2) (AID 2282942); conditions: HepG2 cis-reporter transcription factor activity, 24 h; actives raise or lower the signal
Chain of Hepatocyte nuclear factor 3-beta (Homo sapiens) (Q9Y261 whole entry, looked up): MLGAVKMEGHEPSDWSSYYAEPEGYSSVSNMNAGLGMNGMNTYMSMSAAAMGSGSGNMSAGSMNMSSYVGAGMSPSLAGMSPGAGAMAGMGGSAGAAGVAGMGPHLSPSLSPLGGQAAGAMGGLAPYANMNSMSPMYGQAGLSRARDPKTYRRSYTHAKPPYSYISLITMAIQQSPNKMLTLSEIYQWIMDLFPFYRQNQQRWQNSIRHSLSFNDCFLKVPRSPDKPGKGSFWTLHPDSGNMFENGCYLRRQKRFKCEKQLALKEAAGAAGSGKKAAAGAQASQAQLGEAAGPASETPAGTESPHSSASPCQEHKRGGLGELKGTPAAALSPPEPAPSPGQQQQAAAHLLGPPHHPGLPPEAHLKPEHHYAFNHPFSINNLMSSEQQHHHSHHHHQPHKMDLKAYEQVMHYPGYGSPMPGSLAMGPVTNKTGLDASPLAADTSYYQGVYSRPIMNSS
Method in brief: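 Reporter transcript induction is measured by fluorescence after capillary electrophoresis of RT-PCR products from HepG2 cells exposed 24 h. Cis-regulated reporter units report endogenous factor activity; curves fitted both directions against DMSO.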

[19] = ATG_FoxO_CIS: Attagene CIS-FACTORIAL HepG2 Assay for human Forkhead box O (FoxO) (AID 2282943); conditions: HepG2 Attagene cis-reporter, FoxO element, mRNA; actives raise or lower the signal
Method in brief: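 HepG2, transient MRTU transfection (cis element, endogenous TFs). Dose 24 h. TriZol RNA → oligo(dT) RT → PCR → 6-FAM primer extension → HpaI cut → CE. Gain/loss vs DMSO.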

[20] = ATG_GATA_CIS: Attagene CIS-FACTORIAL HepG2 Assay for human GATA Binding Protein (AID 2282944); conditions: HepG2 GATA cis-element reporter, Attagene multiplex mRNA; actives raise or lower the signal
Method in brief: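 HepG2 cells transiently transfected with multiplexed cis-element reporter units reflecting endogenous transcription factor activity; reporter mRNA measured after 24 h dosing by RT-PCR, 6-FAM labeling, HpaI digestion and capillary electrophoresis. Bidirectional fitting versus DMSO baseline.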

Measured: AC50

CNC(=O)ON=CC(C)(C)SC
active: [11] 149 µM
inactive: [1] | [2] | [3] | [4] | [5] | [6] | [7] | [8] | [9] | [10] | [11] | [12] | [13] | [14] | [15] | [16] | [17] | [18] | [19] | [20]

CON(C)C(=O)Nc1ccc(Cl)c(Cl)c1
active: [4] 55.6 µM | [6] 27.4 µM [middle of 4 runs]
inactive: [1] | [2] | [3] | [4] | [5] | [7] | [8] | [9] | [10] | [11] | [12] | [13] | [14] | [15] | [16] | [17] | [18] | [19] | [20]

CCCN(CCC)c1c([N+](=O)[O-])cc(S(N)(=O)=O)cc1[N+](=O)[O-]
active: [5] 4.79 µM and 11.1 µM | [10] 1.22 µM and 1.19 µM
inactive: [1] | [2] | [3] | [4] | [5] | [6] | [7] | [8] | [9] | [10] | [11] | [12] | [13] | [14] | [15] | [16] | [17] | [18] | [19] | [20]

CNC(=S)S
inactive: [1] | [2] | [3] | [4] | [5] | [6] | [7] | [8] | [9] | [11] | [12] | [13] | [14] | [15] | [16] | [17] | [18] | [19] | [20]
active: [4] 50 µM | [6] 33.2 µM | [7] 50 µM | [9] 65.9 µM | [14] 50 µM

CC(C)(C)c1ccc(CSc2cnn(C(C)(C)C)c(=O)c2Cl)cc1
active: [2] 0.188 µM | [3] 0.0129 µM | [5] 50 µM | [7] 0.0997 µM | [9] 0.103 µM | [10] 583 nM | [14] 0.128 µM | [16] 5.23 µM
inactive: [1] | [4] | [6] | [8] | [11] | [12] | [13] | [15] | [17] | [18] | [19] | [20]

COC(=O)N(OC)c1ccccc1COc1ccn(-c2ccc(Cl)cc2)n1
inactive: [1] | [6] | [7] | [8] | [11] | [12] | [13] | [14] | [15] | [16] | [18] | [19] | [20]
active: [2] 0.532 µM | [3] 0.401 µM | [4] 0.457 µM | [5] 2.77 µM | [9] 0.743 µM | [10] 640 nM | [17] 1.47 µM
